Sampled rows, rich in hits. Any-hit rate of the full collection: about 2.4%.
CHO-K1 Ca ag: counter-screen for M1 agonists: effect in parental CHO-K1 cells. Fluo-8 calcium fluorescence; scaled to maximal ATP response, vehicle zero. activation, % at 3 µM. hit rate 0.48% among 360,000. AID 602248; in the data active = activation above about 15%;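 also: untransfected CHO-K1 host cells lacking M1 receptor as counterscreen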
CHRM1 agonist: agonists of human M1 muscarinic receptor | P11229 | CHO-K1 hM1, Fluo-8 calcium fluorescence, agonist mode; 0% DMSO, 100% acetylcholine EC100 | activation, % at 3 µM | hit rate 0.33% among 360,000 | AID 588814;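 active = activation above the run's mean compound activation plus 3 SD, cut at about 16% in these data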;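 also: peak over basal fluorescence ratio within a 140 s kinetic read after compound addition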
Target sequence (P11229 whole entry, looked up): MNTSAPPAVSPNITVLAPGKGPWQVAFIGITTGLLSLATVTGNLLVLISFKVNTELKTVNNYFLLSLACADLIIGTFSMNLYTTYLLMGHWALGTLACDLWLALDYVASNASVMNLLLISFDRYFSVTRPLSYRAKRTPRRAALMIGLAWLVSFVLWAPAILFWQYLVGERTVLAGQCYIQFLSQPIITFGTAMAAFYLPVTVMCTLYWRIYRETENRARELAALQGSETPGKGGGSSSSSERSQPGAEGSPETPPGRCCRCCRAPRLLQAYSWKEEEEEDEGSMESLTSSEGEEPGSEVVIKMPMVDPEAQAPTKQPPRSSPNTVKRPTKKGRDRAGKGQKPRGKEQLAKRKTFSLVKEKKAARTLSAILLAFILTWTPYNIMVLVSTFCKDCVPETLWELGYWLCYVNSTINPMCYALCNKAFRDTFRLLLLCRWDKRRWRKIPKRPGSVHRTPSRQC
M1 antag: blocks human M1 muscarinic receptor | hit rate 1.3% among 360,000 | AID 588852 | inhibition, % at 3 µM | CHO-K1 hM1, Fluo-8 calcium fluorescence, ACh EC80 antagonist;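 active = percent inhibition above its own plate's cutoff, namely the mean of that plate's compound wells plus 3 SD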;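 also: peak over basal fluorescence ratio during 140 s after agonist addition; 0% = ACh EC80 plus DMSO and 100% = DMSO alone without agonist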
M1 PAM parental: M1 PAM counterscreen hit in parental CHO-K1 cells. ATP EC20, Fluo-8 calcium fluorescence; 0% at ATP EC20, 100% at ATP max. activation, % at 3 µM. hit rate 0.02% among 360,000;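 active = activation above the run cutoff, the mean activation of all test compounds plus 3 SD, cut at about 40% in these data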;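 also: peak over basal fluorescence ratio in a 140 s read after ATP addition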
M1 PAM: human CHRM1 positive allosteric modulation. P11229. CHO-K1 hM1, Fluo-8 calcium fluorescence, ACh EC20; 0% = ACh EC20, 100% = maximal ACh. activation, % at 3 µM. hit rate 0.088% among 360,000. AID 588819; in the data active = activation above about 19%, passing the limit was not always enough
CHO-K1 Ca antag: counter-screen for M1 antagonists: effect in parental CHO-K1 cells. ATP-induced calcium, Fluo-8 fluorescence. inhibition, % at 3 µM. hit rate 0.6% among 360,000. AID 602250;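 active = inhibition above a per-plate cutoff, the plate's mean sample inhibition plus 3 SD, cut at about 24% in these data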;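 also: 0% = DMSO plus EC80 ATP and 100% = DMSO alone without ATP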
Numbers without * were called inactive; . = no result given.

SMILES | CHO-K1 Ca ag | CHRM1 agonist | M1 antag | M1 PAM parental | M1 PAM | CHO-K1 Ca antag
CC(C)CN1CCC(CN(C)Cc2nc(-c3cnccn3)no2)CC1 | 0 | -7 | -15 | 7 | 11 | -1
CCN(CC)CCC/C(=N\O)C(O)(c1ccccc1)c1ccccc1 | 1 | -5 | 95* | 11 | -22 | -14
CN(C)CCCNCCCNC(=O)/C(=N\O)c1ccccc1 | 1 | -7 | -4 | 28 | 4 | -17
COc1ccc(C(CNC(=O)c2cccc(S(=O)(=O)Nc3ccc(F)cc3)c2)N2CCCC2)cc1 (stereo not given) | 2 | -6 | -14 | 19 | 7 | 4
CCN(C(=O)CSc1nc2cc(C(=O)OC)ccc2c(=O)n1Cc1ccco1)c1cccc(C)c1 | -1 | 0 | 1 | -5 | 11 | 26*
CC(C)(C)NS(=O)(=O)c1ccc2nc(NC(=O)c3ccc(N4C(=O)CCC4=O)cc3)sc2c1 | 15* | 2 | -4 | 7 | 6 | 3
Cc1ccc(-c2nc3ncccc3o2)cc1NC(=O)C(C)(C)C | 2 | -2 | -21 | 28 | 10 | -15
C=CCC1CCCC(=O)N2CC[C@H](O)C12 (stereo not given in full) | 0 | -2 | -3 | 14 | 1 | -6
COc1ccc(NS(=O)(=O)c2ccc(C(=O)NCC3(N4CCOCC4)CCCCC3)cc2)cc1 | 15* | 15 | -7 | 17 | 4 | -12
CSCCC(NC(=O)c1ccccc1Br)C(=O)NCC1CCCCC1 (stereo not given) | 0 | -4 | -5 | 15 | 2 | -1
Cc1cc(-c2nnc(SCC(=O)Nc3ccccc3C(F)(F)F)o2)c(C)n1-c1ccccc1 | 7 | 17* | -12 | 7 | -8 | -6
COc1ccc(S(=O)(=O)N2CCN(C(=O)C3COc4ccccc4O3)CC2)cc1 (stereo not given) | 6 | -6 | 89* | 12 | -28 | -23
Cc1ccc(C(=O)c2cn[nH]c2-c2cc(Cl)ccc2O)cc1 | 19* | -2 | 10 | 16 | -4 | 0
Cc1ccn2c(-c3csc(NCc4ccccc4)n3)c(C)nc2c1 | 5 | -2 | 15 | -6 | -6 | 25*
COc1ccc(-c2cnnc(N/N=C/c3ccc(O)c(OC)c3)n2)cc1 | 1 | -1 | 2 | -11 | -5 | 35*
CCOC(=O)C1=C(C)Nc2ccccc2N/C1=N\S(=O)(=O)c1ccc(Cl)cc1 | 5 | -7 | 37* | -1 | -15 | -7
Cc1cc(OCC(O)CN2CCc3ccccc3C2)cc(C(C)C)c1 (stereo not given) | 2 | -6 | 32* | -9 | -28 | 4
CCC1(C)OC(=O)NN(c2ccc(C)cc2)C1(C)O (stereo not given) | 0 | -5 | -10 | -15 | 8 | 19
O=C(O)c1ccc(N/N=C/c2cn(Cc3ccccc3F)c3ccccc23)cc1 | 23* | 5 | 5 | 1 | -2 | 9
O=C(N/N=C/c1ccccc1C(=O)O)C(=O)N1CCCCC1 | 19* | -6 | -6 | 27 | 14 | -4
CCCCCOc1ccc(Br)cc1CSC(=N)N | 6 | -1 | 24* | 3 | -13 | 24*
COC(=O)c1cc2sccc2n1Cc1nc(-c2ccc(OC)cc2)oc1C | 0 | -12 | 9 | 6 | -20 | -11
Cc1nc(-c2ccccc2)sc1C(N)=O | 0 | -3 | -21 | 22 | 0 | -16
CCN(c1ccc(NC(=O)CSc2ccc3c(c2)OCCO3)cc1)C(C)C | 1 | -7 | 81* | 5 | -31 | 16
Cc1cccc(N(C(=O)CNC(=O)c2ccco2)C(C(=O)NCC2CCCO2)c2ccccc2)c1 (stereo not given) | 5 | -3 | 23* | -7 | -18 | 16
SMILES | CHO-K1 Ca ag | CHRM1 agonist | M1 antag | M1 PAM parental | M1 PAM | CHO-K1 Ca antag
CCCCCN(C(=O)CCC(=O)OCCOc1cccc(Cl)c1)c1c(N)n(CCCC)c(=O)[nH]c1=O | 0 | -3 | -9 | 13 | 10 | -6
COc1ccc(CNCCc2ccc(Cl)cc2)cc1OCc1ccccc1 | 14 | 0 | 14 | 3 | -3 | 8
Cc1ccccc1-c1nc2cc(N)ccc2o1 | 1 | -7 | -8 | 17 | 7 | -8
CCOc1ccc(NC(=O)c2ccc(NC(=O)c3ccccc3Br)cc2)cc1 | 7 | -3 | 19 | -16 | -6 | 30*
CCOc1ccccc1N1CCN(C(=S)NCc2ccc(Cl)cc2)CC1 | 18* | -2 | 13 | 13 | -4 | -3
CCN1/C(=C/c2ccc3ccccc3[n+]2CCCS(=O)(=O)[O-])C=Cc2cc(C)ccc21 | 0 | 8 | -10 | -10 | 19 | 1
Cc1cccc(NC(=O)CN2C(=O)S/C(=C\c3cc(C)n(C)c3C)C2=O)c1 | 4 | -1 | 12 | 21 | -7 | -8
O=C1CN(CC(=O)Nc2ccc(Cl)cc2)CCN1 | 0 | -2 | -6 | 13 | 3 | -1
COc1ccccc1C(=O)Nc1nc(-c2ccc(S(=O)(=O)N3CCOCC3)cc2)cs1 | 9 | 5 | 57* | -32 | -18 | 21
COc1ccc(-c2sc(Nc3ccccc3)n[n+]2-c2ccc(F)cc2)cc1Br | 0 | -5 | -7 | -1 | 5 | -7
CN(Cc1nccn1C)C(=O)c1ccc(OC2CCN(CCc3ccccc3)CC2)cc1 | 0 | -6 | 47* | -18 | -19 | 5
COc1cc(NC(=O)Cn2cnc(S(=O)(=O)N3CCC(C)CC3)c2)cc(OC)c1OC | 0 | -2 | 8 | -5 | 0 | -6
O=c1c(O)c(-c2cccs2)oc2ccc(Cl)cc12 | 77* | 144* | 62* | -11 | -35 | 21
CCn1c(C)cs/c1=N\C(=S)Nc1ccccc1C | 0 | -7 | -1 | -14 | 4 | 24*
CC(=O)c1ccc(N2CCN(C3CCC(C(C)(C)C)CC3)CC2)cc1 (stereo not given) | 0 | -11 | 39* | -24 | -22 | 6
CCn1c(=O)cc(SCC(=O)Nc2ccc3c(c2)OCO3)c2ccccc21 | 2 | -6 | -5 | 11 | 7 | -15
NC(=O)CSc1ccc(-c2ccc(F)cc2)nn1 | 0 | -5 | 3 | -8 | -3 | 11
CCOC(=O)C1CCCN(C2CC(=O)N(c3cccc(C)c3)C2=O)C1 (stereo not given) | 0 | 47* | 23 | -2 | -23 | 2
CCN(CCCNC(=O)c1nn(C)c2c1CS(=O)(=O)c1ccccc1-2)Cc1ccccc1 | 0 | -5 | 13 | -8 | -3 | 13
Cc1cc([N+](=O)[O-])ccc1NC(=O)c1ccco1 | 0 | -5 | -14 | 9 | 10 | 4
Cc1ccc(NC(=O)c2ccc(Cl)c(S(=O)(=O)N3CCCC3)c2)nc1 | 5 | -1 | 1 | 10 | -1 | -7
